According to ChEMBL document CHEMBL3988442, “University of Dundee, Small-Polar-MMV Screening Library” (2021):
The campaign covered roughly 48,000 compounds. About 13,000 (27%) showed an effect of 50% or more. The list shows a part of the results.

What follows are compounds tested on Wolbachia pipientis (assay: Anti-Wolbachia Cell-Based Screen). Details: 5 µM.
Type: functional
Design: scale not given: in the data most compounds retested in dose-response had high values

Compound	Percent Effect [%]
O=C(N1CCOCC1)N1CC[C@H]2[C@@H]1CCC(=O)N2c1ccccc1	-0.9647
CN1CCC(N2CCOC[C@H]2c2nc(-c3ccncc3)c[nH]2)CC1	-3.647
O=C1N(CC2CC2)CCCC1(O)CN1CCc2[nH]ncc2C1 (stereo unspecified)	-6.967
Cc1cc(C)n(CCCN(CCN2CCOCC2)Cc2ccco2)n1	110.7
CN(C(=O)Cc1ccc(NC(=O)NC2CC2)cc1)c1ccccc1	5.932
COc1cccc(CC(=O)N2CCc3ncnc(NCCO)c3CC2)c1	-0.2896
O=C(c1ncncc1Cl)N1CCC2(CCCC2)CC1	-11.62
Cc1ccc(NCCCNC(=O)C2CC3(CCNCC3)CN2C)nc1 (stereo unspecified)	-3.217
O=C(NCCCc1ccncc1)C1CCCN(Cc2ccco2)C1 (stereo unspecified)	21.32
CCCc1cc(N2CCCCC2Cn2cc(C)cn2)n2ncnc2n1 (stereo unspecified)	-0.9521
CCc1nn(C)c(Cl)c1CN1C[C@H](NC(=O)CCO)[C@@H](C(C)C)C1	-7.141
Cc1ccsc1C(=O)N1CCC(O)(CN2CCc3ccccc3C2)C1 (stereo unspecified)	107.5
COCCCC(=O)N(C)c1ccc(F)c(Cl)c1	-0.2217
O=C(c1ccc[nH]1)N1Cc2nccn2CC(COc2cccnc2)C1 (stereo unspecified)	86.9
CC(=O)c1cc(CC(=O)NCc2ccc(F)cc2)cs1	-15.8
Cc1nc(C)c(CC(=O)Nc2nnc(C)s2)c(=O)[nH]1	-6.123

Compound	Percent Effect [%]
COCC(=O)N1CCC(c2nc3ccc(N4CCOCC4)cn3n2)CC1	-4.439
Cc1cscc1C(=O)NC1CC(=O)N(C(C)C)C1=O (stereo unspecified)	-19.94
Cc1nc2cc(C3CCN(C(=O)c4ccccn4)CC3)nn2c(O)c1C	104
Cc1nc(C)n(CC2CCCCN2CC(=O)N(C)Cc2ccco2)n1 (stereo unspecified)	-3.611
O=C(c1ccno1)N1CC2(CCC(C(=O)N3CCCC3)O2)C1 (stereo unspecified)	1.973
CS(=O)(=O)N1CC2(CCCN(CC3CC3)C2)Cc2ccccc21 (stereo unspecified)	118.5
Cc1nc(Nc2ccccn2)cc(N2CCN(S(C)(=O)=O)CC2)n1	-12.78
Cc1cccn2cc(CN3CCCC(c4noc(C5CC5)n4)C3)nc12 (stereo unspecified)	-10.66
Cc1ccc(CN2CCCn3cnc(COCC4CC4)c3C2)o1.O=C(O)C(F)(F)F	8.584
CC(C)Cc1ncc2c(n1)CN(c1cc(NC3CC3)nc(N)n1)C2	10.04
Cc1cc(=O)[nH]c(-n2nc(C)c(CCC(=O)NCC(C)C)c2C)n1	133.4
CS(=O)(=O)c1ccc(NCc2ccccc2)cn1	-7.161
Cc1csc(CNC(=O)Cc2ccc3c(c2)OCCO3)n1	-1.573
CCn1cnnc1CNC(=O)N(C)Cc1cccc(Cl)c1Cl	-4.031
O=C(CCC1CC1)N1CCC(n2cc(C3(O)CCCC3)nn2)CC1	-0.3223
